This passage reports Potency and cell number change results from PubChem BioAssay AID2685 (National Center for Advancing Translational Sciences (NCATS), 2010).

Structures are written as SMILES. About 2,100 (0.66%) of roughly 320,000 compounds were called active. Roughly 53% stayed inconclusive and do not appear here. Calls come from the whole dose curve; as a rule, active = well fitted inhibition curve with a large enough effect in the signal ratio, with a control signal flat (not every such curve was filed as active); inconclusive = small, poorly fitted or top-dose-only effect, or effect the other way, or a change in a side signal; inactive = flat fitted curve, though single readings scatter; the % refers to the signal ratio. The sample as a whole holds a higher share of actives than the screen did.
Potency is the fitted concentration of half-maximal effect.

This experiment is described as follows: qHTS Assay for Lipid Storage Modulators in Drosophila S3 Cells.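 For cell number change: cells counted by Cell Tracker Red CMTPX staining in the red channel.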 Conditions: BODIPY lipid droplet fluorescence, 18-24 h, cells fed with added oleic acid; cell number change: measured here: cell count max response; series mostly up to 46.1 µM. An excerpt: NIH Molecular Libraries Probe Production Centers Network [MLPCN] NIH Chemical Genomics Center [NCGC] MLPCN Grant: 1 R03 MH085686-01 Assay Submitter (PI): Beller, Mathias; Max-Planck-Institut fur Biophysikalische Chemie NCGC Assay Overview: Storing lipids as a reservoir for energy or the anabolism of elementary metabolites is a common feature of probably all cells and is conserved from bacteria to humans. The universal cellular lipid storage organelle is the so-called lipid storage droplet (LD). Although ubiquitous, LDs share a simple structure composed of a hydrophobic core that harbors the storage lipids, which is shielded by a droplet-specific phospholipid monolayer to which proteins are attached. The current model of LD biogenesis involves an incorporation of the lipid core into the membrane leaflets of the endoplasmic reticulum (ER) followed by a subsequent budding-like maturation of a LD, which ultimately pinches off. Once released, LD volume can increase by localized lipogenesis or fusion of existing droplet. Storage lipids are re-mobilized enzymatically by lipase activity. Lipase regulation in the adipocyte is heavily studied and involves multiple components including catecholamine signaling, the LD-associated proteins Perilipin and comparative gene identification (CGI-58) and at least two lipases named hormone sensitive lipase (HSL) and adipocyte triglyceride lipase (ATGL). LD regulation outside of the adipocyte is poorly understood and only few components are known. However, there is an urgent need to learn more about ectopic fat depots as mislocalized storage of lipids, for example in the liver or muscle, is an eminent health problem associated with insulin resistance or the metabolic syndrome. We developed a laser-scanning cytometer assay to enable 1,536-well screening and combined the results of the small molecules screen with an RNAi database based on lipid storage.
Triacsin C (Sigma-Aldrich T-4540), an inhibitor of long-chain fatty acyl CoA synthetase that blocks synthesis of triglycerides, was used as a positive control for lipid under-storage. A total of 23 nL of compound solution of different concentrations were transferred to the assay plates using a Kalypsys pin tool equipped with a 1,536-pin array containing 10-nL slotted pins (FP1S10, 0.457-mm diameter, 50.8 mm long; V&P Scientific). One microliter of oleic acid (400 uM) was added, and the plate was lidded with stainless steel rubber gasket lined lids containing pinholes. […] Fluorescence was detected by excitation of the fluorophores with a 488-nm laser on an Acumen Explorer (TTP Lab Tech). The total intensity in channel 2 (500-530 nm) reflected lipid droplet accumulation. Cells were detected using channel 3 (575-640 nm) with 5-um width and 100-um depth filters. The ratio of the number of objects in PMT channel 2 over the number of objects in PMT channel 3 was also calculated. Percent activity was computed relative to an internal control (100% inhibited lipid droplet deposition due to the presence of 20 uM Triacsin C), which was added to 32 wells/plate.
`CN1C(=O)/C(=C/c2cccn2-c2ccc3ccccc3c2)C(=O)NC1=S`: the Potency was 3.26 µM (active) and the cell number change is -19%.
On the same counts, the results for `CN(C)CCN=Cc1c(O)n(C2CCCCCC2)c(=O)[nH]c1=O` are “inactive” and 6.67%.
On the same counts, the results for `CNCCc1ccccc1` are “inactive” and -6.21%.
Consider `CCOC(=O)c1c(C=O)c2ccccc2n1Cc1ccccc1`, for which the Potency entry is “inactive” and the cell number change is 3.55%.
On the same counts, the results for `Cn1c(=O)c2c(nc(N/N=C/c3c(O)n(-c4ccccc4)c(=S)[nH]c3=O)n2C)n(C)c1=O` are “inactive” and 0.523%.
The like results for `OC1(CN2CCOCC2)C2CC3CC(C2)CC1C3` (stereo not drawn) were, in that order, 8.2 µM (active) and -6.79%.
Consider `FC(F)(F)c1ccccc1N1CC1c1ccncc1` (stereo not drawn), for which the Potency entry is “inactive” and the cell number change is -4.55%.
For the molecule `Cc1ccccc1-[n+]1c(-c2ccccc2)cc(-c2ccccc2)cc1-c1ccccc1`, the Potency was 23.1 µM (active).
Take `CC1=C(C(=O)Nc2ccccc2)S(=O)(=O)CCO1`: the Potency entry was “inactive” and the cell number change is -13.4%.
On the same counts, the results for `CCC(=NCc1ccco1)c1c(O)n(-c2ccccc2)c(=O)[nH]c1=O` are “inactive” and 12.1%.
On the same counts, the results for `COc1ccc(C)cc1NC(=O)c1c(C)nn(Cc2ccccc2)c1Cl` are “inactive” and -8.13%.
The like results for `CCCCCn1c(=O)c(C(=O)Nc2ncccc2C)c(O)c2ccccc21` were, in that order, “inactive” and -11.8%.
As for `CCN(CC)CCN=Cc1c(O)n(CCc2ccccc2)c(=O)[nH]c1=O`, the Potency entry is “inactive” and the cell number change was 12.9%.
On the same counts, the results for `O=C(Nc1ccc(Cl)cc1)N1CC2CC(C1)c1cccc(=O)n1C2` (stereo not drawn) are 1.84 µM (active) and -2.6%.
Consider `O=C(O)C(O)(c1ccccc1)C1CCCCC1` (stereo not drawn), for which the Potency entry is “inactive” and the cell number change is -9.04%.
In the case of `CCCCn1c(O)c(C(C)=NCCc2ccccc2)c(=O)[nH]c1=O`, the Potency entry was “inactive”.
For `C=C(COC(C)=O)CC1CC(O)[C@]2(C)OC3CC4OC5C[C@]6(C)O[C@]7(C)CCC8OC9C[C@]%10(C)OC%11C(C)=CC(=O)OC%11CC%10OC9C[C@@H](C)C8OC7CC6O[C@]5(C)C/C=C\C4OC3CC2O1` (stereo partly drawn), the Potency entry was “inactive”.
Take `CCc1ccc(CNCCc2ccc(F)cc2)cc1`: the Potency result was “inactive” and the cell number change was found to be -19.7%.
On the same counts, the results for `COc1ccc(CC(C)NCCc2ccc(OC)c(OC)c2)cc1` (stereo not drawn) are “inactive” and 5.07%.
The like results for `COc1cccc(NC2=NCCCS2)c1` were, in that order, “inactive” and 15%.
For `CN(C)c1ccc(NC(=O)CN2C(=O)CN=C(c3ccccc3)c3cc(Cl)ccc32)cc1`, the Potency entry is “inactive” and the cell number change is 4.79%.
The like results for `CN1CCc2c([nH]c3ccccc23)C1` were, in that order, “inactive” and -7.02%.
On the same counts, the results for `Cc1ccc2c(c1)C1CN(C)CCC1N2C(=O)c1cccnc1Cl` (stereo not drawn) are “inactive” and -4.72%.
The like results for `O=c1[nH]c(=O)n(-c2ccc(Br)cc2)c(O)c1C=NC(CO)(CO)CO` were, in that order, “inactive” and -6.55%.
As to `OC(c1ccccc1)(c1ccccc1)C1CCNCC1`, the Potency was 25.9 µM (active).
Consider `OC(c1ccccc1)(c1ccccc1)C1CCCN1` (stereo not drawn), for which the Potency entry is “inactive” and the cell number change was -1.52%.
On the same counts, the results for `CC1(C)C2CC=C(CN3CCOCC3)C1C2` (stereo not drawn) are “inactive” and 1.35%.
As to `c1ccc2c(NC3=NCCS3)cccc2c1`, the Potency result is “inactive” and the cell number change was determined as 15.1%.
On the same counts, the results for `O=c1c2ccccc2ncn1-c1ccc([N+](=O)[O-])c(C(F)(F)F)c1` are “inactive” and 7.19%.
As to `CCN(CC)C(=O)c1ccc(NC(=O)c2cn(-c3ccccc3)nc2-c2ccc(OC)cc2)cc1`, the Potency is 2.31 µM (active) and the cell number change is -6.07%.
On the same counts, the results for `COC(=O)C1=C(c2ccc(-c3ccccc3)c(F)c2)C[C@@H]2CC[C@H]1N2C(=O)NCCOc1ccccc1` are “inactive” and -7.31%.
The like results for `O=C1N(c2ccccc2)C(c2cccnc2)N2CCCN12` (stereo not drawn) were, in that order, “inactive” and -11.1%.
As for `CCOC(=O)c1ccc(S(=O)(=O)n2c(=O)oc3ccccc32)cc1`, the Potency is 20.6 µM (active).
Take `CCCCNC(=O)CN1C(=O)CN=C(c2ccccc2)c2ccccc21`: the Potency entry was “inactive” and the cell number change worked out at 20.3%.
On the same counts, the results for `CCC12CN3CCN(CC(C3)/C1=N\O)C2` are “inactive” and -11.3%.
On the same counts, the results for `O=C(CN1C(=O)CN=C(c2ccccc2)c2ccccc21)NCc1ccco1` are “inactive” and 7.88%.
The like results for `CC1=C(C(=O)Nc2ccccc2)SCCO1` were, in that order, 18.4 µM (active) and -0.928%.
With `COc1ccc(-n2c(O)c(C(C)=NCCN3CCNCC3)c(=O)[nH]c2=O)cc1`, the Potency entry is “inactive” and the cell number change is -2.05%.
On the same counts, the results for `CCC(=NCCO)c1c(O)n(-c2ccc(Cl)cc2)c(=O)[nH]c1=O` are “inactive” and 11.3%.
Regarding `Cc1ccc(C(=O)N/C(=C\Cl)P(=O)(c2ccccc2)c2ccccc2)cc1`, the Potency result is “inactive” and the cell number change was 0.754%.
The like results for `Cc1cc(OCC(=O)NCC(O)c2ccccc2)c2c3c(c(=O)oc2c1)CCC3` (stereo not drawn) were, in that order, 20.6 µM (active) and -16.3%.
`O=P(O)(O)COc1ccccc1P(=O)(c1ccccc1)c1ccccc1`: the Potency is 16.4 µM (active).
Take `COc1ccc2ccc(O)c(CN3CC=C(c4ccccc4)CC3)c2c1`: the Potency entry is “inactive” and the cell number change was 13.7%.
The like results for `COC(=O)C1=C(c2ccc3ccccc3c2)C[C@@H]2CC[C@H]1N2C(=O)NC1Cc2ccccc2C1` were, in that order, “inactive” and -10.8%.
The like results for `CCOP(=O)(OCC)C(Cc1ccccc1)NC(C)=O` (stereo not drawn) were, in that order, “inactive” and 6.58%.
Regarding `O=C1NC(=O)C(=Cc2ccsc2)C(=O)N1`, the Potency result is “inactive” and the cell number change was found to be 11.6%.
On to `O=C1CN=C(c2ccccc2)c2ccccc2N1Cc1ccc(C(F)(F)F)cc1`, for which the Potency entry was “inactive”.
As to `CCOC(=O)c1ccc(N=C(c2ccccc2)c2c(O)n(C)c(=O)n(C)c2=O)cc1`, the Potency result was “inactive” and the cell number change was determined as 1.32%.
On the same counts, the results for `O=P(O)(O)Cc1ccccc1OP(=O)(c1ccccc1)c1ccccc1` are “inactive” and -17.7%.
On the same counts, the results for `CS(=O)(=O)NCc1nnc2n1-c1ccc(Cl)cc1C(c1ccccc1)=NC2` are “inactive” and 13.6%.
The like results for `CCCCCCn1c(=O)c(C(=O)Nc2ncccc2O)c(O)c2ccccc21` were, in that order, 7.31 µM (active) and -21.9%.
With `COc1ccccc1CNCCc1ccc(F)cc1`, the Potency result is “inactive” and the cell number change was -5.32%.
In the case of `CCCNS(=O)(=O)c1ccc(OCC(=O)N2CCN(Cc3ccc4c(c3)OCO4)CC2)c(C)c1`, the Potency entry is “inactive” and the cell number change was -6.04%.
Turning to `CC(C)(C)N(NC(=O)c1ccccc1)C(=O)c1ccccc1`, the Potency entry was “inactive” and the cell number change amounted to 1.15%.
The like results for `Cc1ccc(/C=C2/C(=O)NC(=O)N(CCc3ccc(F)cc3)C2=O)o1` were, in that order, “inactive” and -2.41%.
The like results for `C=CCn1c(O)c(C(C)=NCc2ccc3c(c2)OCO3)c(=O)[nH]c1=O` were, in that order, “inactive” and 5.5%.
Regarding `CSc1ncc(/C=C2/C(=O)NC(=O)N(c3ccc(C)cc3)C2=O)cn1`, the Potency entry was “inactive” and the cell number change came out at 8.62%.
For `O=C(c1ccc(Br)cc1)C12CN3CN(CN(C3)C1)C2`, the Potency result was “inactive” and the cell number change worked out at 8.31%.
On the same counts, the results for `CCOP(=O)(OCC)C(NC(=O)c1ccccc1)=C(Cl)Cl` are “inactive” and 12%.
On the same counts, the results for `N#Cc1ccc(Cn2cc(C=O)c3ccccc32)cc1` are “inactive” and 15.7%.
